# Shown are actives, neighbours in structure and some others; about 11% of the full set was active somewhere.
# PNC assembly inh: inhibitors of perinucleolar compartment assembly; PC3M PTB-GFP, PNC prevalence imaging, 16 h; active compounds read low; activity change (PNC), negative = inhibition, % at 10 µM; hit rate 3.1% among 140,000; AID 2417;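 active = readout at or below -70, meaning at least 70% loss of cells showing the perinucleolar compartment, a nuclear body marking cancer cells; inconclusive = readout between -30 and a set limit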;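 also: plate controls were DMSO wells for no effect and camptothecin positive control wells for full effect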
#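 Compounds are pinned in duplicate onto adhered PC3M cells stably expressing GFP-tagged PTB and incubated 16 h at 37 C. Cells are then fixed, nuclei stained with Hoechst, and PNC-positive cells counted.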
# HTT aggregate: reduces HttQ103-GFP aggregates in PC12 cells; PC12 HttQ103-GFP aggregates, Acumen cytometry, 40 h; Potency, µM (top dose mostly 46.1 µM), for inactives: at the highest dose activity change, negative = inhibition, hits mostly inhibitors; hit rate 1.1% among 220,000; active = well fitted curve in the direction sought with a large enough effect; inconclusive = small, poorly fitted or top-dose-only effect, or another doubt; inactive = no such curve, though single readings can be large; an effect the other way counts as inactive or inconclusive; also: potency is read from the fitted curve at half-maximal effect; % is scaled to controls: 0 for no effect and ±100 for the full control effect; nearly all actives have a fitted effect of over 60% in size
#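 Using laser scanning cytometry, GFP-positive aggregates were counted after lysis of PC12 cells induced with 100 nM tebufenozide to express HTT exon 1 Q103–GFP. Compounds were tested in titration.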
# RGS12 GoLoco inh: inhibitors of human Gai1-RGS12 GoLoco interaction (red fluorophore); P63096; Gai1:RGS12 GoLoco peptide FP, rhodamine, 10 min; Potency, µM (series often up to 61.6 µM), inactives show top-dose activity, negative = inhibition, actives largely listed as inhibitors; hit rate 0.44% among 230,000; active = well fitted inhibition curve with a large enough effect, not every such curve was filed as active; inactive = no such curve, though single readings can be large or run the other way; also: potency is read from the fitted curve at half-maximal effect; % is scaled to controls: 0 for no effect and ±100 for the full control effect; nearly all actives have a fitted effect of over 30% in size
# Target sequence (P63096 whole entry, looked up): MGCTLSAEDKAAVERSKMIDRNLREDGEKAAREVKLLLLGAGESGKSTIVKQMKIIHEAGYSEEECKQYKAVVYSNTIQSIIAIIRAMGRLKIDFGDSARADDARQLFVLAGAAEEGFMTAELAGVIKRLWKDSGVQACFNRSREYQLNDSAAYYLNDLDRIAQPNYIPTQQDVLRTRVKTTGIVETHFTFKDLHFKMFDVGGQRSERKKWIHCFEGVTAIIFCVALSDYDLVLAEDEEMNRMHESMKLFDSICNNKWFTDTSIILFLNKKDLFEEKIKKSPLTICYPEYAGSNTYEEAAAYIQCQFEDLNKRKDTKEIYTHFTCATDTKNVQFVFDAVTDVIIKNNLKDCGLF
# HPGD block: inhibitors of human 15-hydroxyprostaglandin dehydrogenase (HPGD) | hit rate 4.3% among 150,000 | P15428 | purified HPGD, NADH fluorescence kinetic, PGE2 substrate | Potency, µM, inactives show at the top dose activity change, negative = inhibition, actives largely listed as inhibitors; also: potency is read from the fitted curve at half-maximal effect; % is scaled to controls: 0 for no effect and ±100 for the full control effect
# Target sequence (P15428 whole entry, looked up): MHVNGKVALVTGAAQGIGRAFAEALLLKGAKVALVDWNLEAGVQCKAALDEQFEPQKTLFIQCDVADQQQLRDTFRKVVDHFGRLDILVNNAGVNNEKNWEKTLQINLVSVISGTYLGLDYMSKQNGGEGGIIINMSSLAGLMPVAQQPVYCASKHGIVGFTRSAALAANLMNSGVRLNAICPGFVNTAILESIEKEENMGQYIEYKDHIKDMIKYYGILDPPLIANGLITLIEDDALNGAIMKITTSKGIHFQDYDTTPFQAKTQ
#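 20 nM HPGD preincubated 15 min at room temperature with compound in 50 mM Tris-HCl pH 8, 0.01% Tween 20. Started with 1 mM NAD+ and 30 uM prostaglandin E2; NADH fluorescence (360/450 nm) read 5 times over 30-s intervals, last minus first.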
# ALDH1A1 block: blocks purified human ALDH1A1 activity; hit rate 7.3% among 220,000; Purified ALDH1A1, NADH fluorescence, propionaldehyde substrate; P00352; Potency, µM (titrated, usually from 75.3 µM), inactives show at the highest dose activity, negative = inhibition, hits mostly inhibitors; AID 1030;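 also: potency is read from the fitted curve at half-maximal effect; plate controls were no enzyme wells and a reference inhibitor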
# HTT ATP protect: protects HTT-Q103 PC12 cells, measured by ATP. PC12 HTT-Q103 induced, cytoprotection, ATP luminescence, 40 h. Potency, µM (doses to about 56.4 µM), for the others: cytoprotection (ATP increase), hits mostly activators. hit rate 0.14% among 230,000. AID 1471; active = well fitted curve in the direction sought with a large enough effect; inconclusive = small, poorly fitted or top-dose-only effect, or another doubt; inactive = no such curve, though single readings can be large; an effect the other way counts as inactive or inconclusive; also: potency is read from the fitted curve at half-maximal effect; % of control where 0% means no effect; nearly all actives have a fitted effect of over 45% in size
#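 PC12 cells with ecdysone-inducible HTT exon 1 Q103-GFP, induced with 100 nM tebufenozide and co-treated with library compounds in a dose series (1536-well, 1500 cells/well). Cytoprotection read as ATP content by ATPlite luminescence.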
# Numbers without * were called inactive; u = inconclusive; x = no result given; [ ] = another dose, or the depositor's remark. Unless noted, calls follow the shape of the dose curve; as a rule, active = well fitted inhibition curve with a large enough effect (not every such curve was filed as active); inconclusive = small, poorly fitted or top-dose-only effect, or another doubt; inactive = no such curve, though single readings can be large or run the other way.
SMILES,PNC assembly inh,HTT aggregate,RGS12 GoLoco inh,HPGD block,ALDH1A1 block,HTT ATP protect
CCC(=O)NC(=S)NNC(=O)c1ccc([N+](=O)[O-])cc1,61,-5%,-5%,-27%,20µM*,9%
COc1ccccc1CCNC(=O)C1CCCO1 (configuration not stated),-14,5%,3%,18µM*,-4%,-7%
Cn1c(NCCc2ccccc2)cc(=O)n(C)c1=O,-22,4%,x,-8%,8%,-7%
O=C(O)c1ccc(COc2c(F)c(F)c(F)c(F)c2F)o1,-100*,5%,-1%,-15%,8%,-9%[10 µM]
COc1ccc(-c2ccc(SCC(=O)NCc3ccco3)nn2)cc1,-2,15%,-6%,-16%,2%,-51%
CN(C)S(=O)(=O)c1ccc(N2CCN(S(=O)(=O)c3ccc(F)cc3)CC2)c(Cl)c1,5,10µM*,2%,-3%,7%,-22%[10 µM]
COc1ccc(-c2nc(NC(=O)c3n[nH]c(=O)c4ccccc34)sc2C)cc1,-114*,1%,-10%,-13%,0%,x
Cc1sc2nc(SCC(=O)NCc3ccco3)n(-c3ccccc3)c(=O)c2c1C,-84*,22%,4%,-30%,-6%,-31%
CCOC(=O)C(CCc1ccccc1)NC(C)C(=O)N1Cc2ccccc2CC1C(=O)O (configuration not stated),x,13%,-2%,-7%,-8%,-34%
COc1ccc(NC(=O)C2C3C=CC(C3)C2C(=O)NCc2ccco2)c(OC)c1 (configuration not stated),13,-1%,-2%,25µM*,u,-11%[1.9 µM]
CC(C)Nc1nc(Cl)nc(N(C#N)CN2C(=O)c3ccccc3S2(=O)=O)n1,x,-12%[9.22 µM],-10%,x,22µM*,-13%[10 µM]
COc1ccc(CC/C(=N\O)C2(O)CCCCC2)cc1,17,4%,2%,-9%,-10%,2%[10 µM]
COc1ccc(-c2ccc(=O)n(CC(=O)Nc3ccc(C(=O)NC4CC4)cc3)n2)cc1OC,71,15%,19%,16µM*,6%,-4%
CCOC(=O)c1c(C)c(C(=O)Nc2ccccc2)c(C)n1CC,u,-1%,5%,-1%,0%,-6%[10 µM]
CCOC(=O)c1cnc(SC2CCc3ccccc3C2=O)nc1N (configuration not stated),-23,-9%,-4%,28µM*,32µM*,-31%
Nc1nonc1C(=O)N/N=C/c1ccc(-c2cccc(C(=O)O)c2)o1,x,16%,4%,x,u,-3%[10 µM]
O=[N+]([O-])c1cccc2c(Cl)ccnc12,x,-23%[9.22 µM],74%,x,u,u
Cc1cc(N)c2cc(NC(=O)Nc3ccc4nc(C)cc(N)c4c3)ccc2n1,x,-41%,15%[14.2 µM],-8%,-3%[13.5 µM],-67%
CN(C)S(=O)(=O)c1ccc(S(=O)(=O)Nc2ccc3c(c2)oc2ccccc23)cc1,u,u,-2%,-12%,13µM*,-5%[10 µM]
CCCCN(CCCNC(=O)c1c(C)cc(=O)oc1C)c1ccccc1,-98*,-27%,4%,-12%,22µM*,11%[10 µM]
CCN(CC)S(=O)(=O)c1ccc(C)c(NC(=S)NC2CCCCC2)c1,x,-3%[9.22 µM],8%,x,x,10%[10 µM]
CC(C)Cn1c(CNC(=O)c2ccccc2)nc2ccccc21,4,9%,10%,-13%,12%,1%
FC(F)Oc1ccc(-c2c[n+]3c(n2-c2ccccc2)CCCCC3)cc1,x,8%[9.22 µM],9%,x,x,6%[10 µM]
Cc1cc(Br)c(NC(=O)CCl)c(Br)c1,-89*,-13%,3%,-22%,-16%,15%[10 µM]
O=C(NCc1ccco1)c1csc(Nc2ccccc2Cl)n1,-117*,-18%,-5%,16µM*,u,5%[10 µM]
SMILES,PNC assembly inh,HTT aggregate,RGS12 GoLoco inh,HPGD block,ALDH1A1 block,HTT ATP protect
CCn1c(CNc2ccc(OC)cc2)nnc1SCC(=O)N1CCCc2ccccc21,-4,25%,8%,-1%,7.1µM*,9%[10 µM]
CSc1nc(C)c(Oc2ccccc2)c(=O)n1C,-21,-2%,-11%,13µM*,13%,-3%[10 µM]
CCSc1nnc(NC(=O)Nc2cccc(C)c2)s1,x,12%[9.22 µM],-1%,x,-12%,15%[10 µM]
N#C/C(C(=O)N1CCCCC1)=C1/N=C(N)c2ccccc21,-27,-17%,-10%,14µM*,u,-6%[10 µM]
COc1ccc(-c2nc3cnc(Nc4cccc(OC)c4)nc3n(C3CC3)c2=O)cc1,x,x,-19%,x,1%,-1%
COc1cc(C2c3c(-c4cc(C)cc(C)c4O)n[nH]c3C(=O)N2CCCO)cc(OC)c1OC (configuration not stated),-100*,33%,1%,14%,9%,-20%
CC(On1nnc2ccccc21)C(=O)N1CCN(Cc2ccccc2)CC1 (configuration not stated),x,u,6%,x,-7%,0.71µM*
O=C1OCCC1Sc1nnnn1-c1ccccc1 (configuration not stated),44,0%,-14%,-12%,u,5%
Nc1nc(Cl)nc2c1ncn2[C@@H]1O[C@H](COP(=O)(O)OP(=O)(O)OP(=O)(O)O)[C@H](O)[C@H]1O,x,x,-15%,-5%,-5%,x
Cc1cccc(-n2c(-c3ccncc3)n[nH]c2=S)c1,9,4%,3%,-28%,u,-1%[1.9 µM]
COCCNC(=O)C(c1cccs1)N(C(=O)Cn1nnc2ccccc21)c1ccc(OC)cc1 (configuration not stated),u,-5%,-9%,-10%,u,-23%[1.9 µM]
Cc1ccc(-n2c(-c3cccc(C)c3)n[nH]c2=S)cc1,-9,6%,-9%,22µM*,2%,-3%
O=C1N=c2ccccc2=C1c1[nH]c(=S)[nH]c1O,30,-22%,-2%,-26%,11µM*,2%[10 µM]
O=C(COC(=O)c1ccccc1C(=O)c1ccccc1)NCc1ccc(F)cc1,x,-8%,4%,x,8%,-52%
CCN1CCCc2cc(CN(CCN3CCOCC3)C(=S)Nc3ccc(OC)cc3)ccc21,x,-16%,21%,x,u,-59%
Cc1ccc(Cl)cc1NC(=O)c1cnn2c1NC(c1ccco1)CC2C(F)(F)F (configuration not stated),-11,0%[9.22 µM],230%,-21%,u,-22%

# Bioassay records: PubChem, National Center for Advancing Translational Sciences (NCATS)
